Assay results reported in the supplement of paper PMC8975748.
Structures can show the parent of a compound that is named as a salt. ± gives the standard deviation of the averaged measurements.

Assays:
[1] = test system: Saccharomyces cerevisiae BY4741 SeMeCo community; assay: mean cell size (pixel area) (pixels); higher = larger cells; conditions: 10 µM; 24 h; SM minimal medium
In short: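 A Saccharomyces cerevisiae BY4741 community carrying four plasmids, each with a fluorescent marker and each complementing one auxotrophy, was exposed for 24 h to drug at a final 10 µM in SM medium in acoustically predosed 384-well plates. The overnight preculture (OD600 = 1.0) was diluted to OD600 = 0.3 before 70 µl was added per well. Cells were then fixed with paraformaldehyde, imaged by automated confocal microscopy and analysed in Harmony to derive mean cell pixel area per well, averaged over 3 replicates. Same SeMeCo high-content imaging drug screen: Selleck FDA-approved drugs at 10 µM, 24 h in SM medium, 384-well plates, 3 replicates.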

[2] = test system: Saccharomyces cerevisiae BY4741 SeMeCo community; assay: z-score of prototroph abundance vs DMSO median; higher = larger share of this subpopulation than in DMSO controls; conditions: 10 µM; 24 h; SM minimal medium; subpopulation (auxotrophy): Prototroph
In short: (§1)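 Automated confocal microscopy of paraformaldehyde-fixed cells was used to follow a Saccharomyces cerevisiae BY4741 community carrying four plasmids, each restoring one auxotrophy and encoding a distinct fluorescent protein. The community was pre-grown overnight to OD600 1.0, diluted to 0.3, and added at 70 µl to 384-well plates acoustically predosed with library drugs (10 µM final) for 24 h of growth in minimal SM medium. Single-auxotroph fluorescent strains set thresholds and autofluorescence correction, and each subpopulation's abundance was scored as a z-score against the vehicle-well median.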

[3] = test system: Saccharomyces cerevisiae BY4741 SeMeCo community; assay: z-score of subpopulation abundance vs DMSO median, subpopulation auxotrophic for M; higher = larger share of this subpopulation than in DMSO controls; conditions: 10 µM; 24 h; SM minimal medium; subpopulation (auxotrophy): M
In short: as §1

[4] = test system: Saccharomyces cerevisiae BY4741 SeMeCo community; assay: z-score of subpopulation abundance vs DMSO median, subpopulation auxotrophic for L; higher = larger share of this subpopulation than in DMSO controls; conditions: 10 µM; 24 h; SM minimal medium; subpopulation (auxotrophy): L
In short: as §1

[5] = test system: Saccharomyces cerevisiae BY4741 SeMeCo community; assay: z-score of subpopulation abundance vs DMSO median, subpopulation auxotrophic for U; higher = larger share of this subpopulation than in DMSO controls; conditions: 10 µM; 24 h; SM minimal medium; subpopulation (auxotrophy): U
In short: as §1

[6] = test system: Saccharomyces cerevisiae BY4741 SeMeCo community; assay: z-score of subpopulation abundance vs DMSO median, subpopulation auxotrophic for H; higher = larger share of this subpopulation than in DMSO controls; conditions: 10 µM; 24 h; SM minimal medium; subpopulation (auxotrophy): H
In short: as §1

[7] = test system: Saccharomyces cerevisiae BY4741 SeMeCo community; assay: z-score of subpopulation abundance vs DMSO median, subpopulation auxotrophic for LU; higher = larger share of this subpopulation than in DMSO controls; conditions: 10 µM; 24 h; SM minimal medium; subpopulation (auxotrophy): LU
In short: as §1

[8] = test system: Saccharomyces cerevisiae BY4741 SeMeCo community; assay: z-score of subpopulation abundance vs DMSO median, subpopulation auxotrophic for LM; higher = larger share of this subpopulation than in DMSO controls; conditions: 10 µM; 24 h; SM minimal medium; subpopulation (auxotrophy): LM
In short: as §1

[9] = test system: Saccharomyces cerevisiae BY4741 SeMeCo community; assay: z-score of subpopulation abundance vs DMSO median, subpopulation auxotrophic for HM; higher = larger share of this subpopulation than in DMSO controls; conditions: 10 µM; 24 h; SM minimal medium; subpopulation (auxotrophy): HM
In short: as §1

[10] = test system: Saccharomyces cerevisiae BY4741 SeMeCo community; assay: z-score of subpopulation abundance vs DMSO median, subpopulation auxotrophic for HU; higher = larger share of this subpopulation than in DMSO controls; conditions: 10 µM; 24 h; SM minimal medium; subpopulation (auxotrophy): HU
In short: as §1

[11] = test system: Saccharomyces cerevisiae BY4741 SeMeCo community; assay: z-score of subpopulation abundance vs DMSO median, subpopulation auxotrophic for UM; higher = larger share of this subpopulation than in DMSO controls; conditions: 10 µM; 24 h; SM minimal medium; subpopulation (auxotrophy): UM
In short: as §1

[12] = test system: Saccharomyces cerevisiae BY4741 SeMeCo community; assay: z-score of subpopulation abundance vs DMSO median, subpopulation auxotrophic for HL; higher = larger share of this subpopulation than in DMSO controls; conditions: 10 µM; 24 h; SM minimal medium; subpopulation (auxotrophy): HL
In short: as §1

[13] = test system: Saccharomyces cerevisiae BY4741 SeMeCo community; assay: z-score of subpopulation abundance vs DMSO median, subpopulation auxotrophic for HLU; higher = larger share of this subpopulation than in DMSO controls; conditions: 10 µM; 24 h; SM minimal medium; subpopulation (auxotrophy): HLU
In short: as §1

[14] = test system: Saccharomyces cerevisiae BY4741 SeMeCo community; assay: z-score of subpopulation abundance vs DMSO median, subpopulation auxotrophic for HLM; higher = larger share of this subpopulation than in DMSO controls; conditions: 10 µM; 24 h; SM minimal medium; subpopulation (auxotrophy): HLM
In short: as §1

[15] = test system: Saccharomyces cerevisiae BY4741 SeMeCo community; assay: z-score of subpopulation abundance vs DMSO median, subpopulation auxotrophic for LUM; higher = larger share of this subpopulation than in DMSO controls; conditions: 10 µM; 24 h; SM minimal medium; subpopulation (auxotrophy): LUM
In short: as §1

[16] = test system: Saccharomyces cerevisiae BY4741 SeMeCo community; assay: z-score of subpopulation abundance vs DMSO median, subpopulation auxotrophic for HLUM; higher = larger share of this subpopulation than in DMSO controls; conditions: 10 µM; 24 h; SM minimal medium; subpopulation (auxotrophy): HLUM
In short: as §1

[17] = test system: Saccharomyces cerevisiae BY4741 SeMeCo community; assay: z-score of subpopulation abundance vs DMSO median, subpopulation auxotrophic for HUM; higher = larger share of this subpopulation than in DMSO controls; conditions: 10 µM; 24 h; SM minimal medium; subpopulation (auxotrophy): HUM
In short: as §1

| Compound | mean cell size [1] | z-score of prototroph abundance [2] | z-score of subpopulation abundance [3] | z-score of subpopulation abundance [4] | z-score of subpopulation abundance [5] | z-score of subpopulation abundance [6] | z-score of subpopulation abundance [7] | z-score of subpopulation abundance [8] | z-score of subpopulation abundance [9] | z-score of subpopulation abundance [10] | z-score of subpopulation abundance [11] | z-score of subpopulation abundance [12] | z-score of subpopulation abundance [13] | z-score of subpopulation abundance [14] | z-score of subpopulation abundance [15] | z-score of subpopulation abundance [16] | z-score of subpopulation abundance [17] |
| --- | --- | --- | --- | --- | --- | --- | --- | --- | --- | --- | --- | --- | --- | --- | --- | --- | --- |
| CCC[C@@H]1C[C@@H](C(=O)N[C@@H]([C@H]2O[C@H](SC)[C@H](O)[C@@H](O)[C@H]2O)[C@@H](C)O)N(C)C1 [Lincomycin Hydrochloride Monohydrate] | 12.3 ± 0.19 | -0.67 | 0.19 | -0.22 | 0.86 | -0.54 | 0.94 | -0.56 | -0.07 | 0.41 | 0.42 | -0.46 | 0.91 | -0.3 | 0.4 | 0.63 | – |
| CC(=O)OCC1=C(C(=O)O)N2C(=O)C(NC(=O)CSC(=NC(C)C)NC(C)C)C2SC1 (stereo unspecified) [Cefathiamidine] | – | 0.65 | -0.3 | -0.86 | – | – | -0.47 | – | -0.6 | -0.62 | 0.84 | -1.06 | -1.21 | -1.16 | -0.68 | -1.54 | 0.21 |
| Cc1cccc(C#Cc2ccccc2)n1 | – | – | -0.25 | 0.06 | – | 0.06 | 0.12 | -0.31 | -0.61 | -0.18 | -0.28 | -0.06 | -0.17 | -0.43 | – | -0.82 | -0.32 |
| CC(N)C12CC3CC(CC(C3)C1)C2 (stereo unspecified) [Rimantadine] | – | – | 0.39 | 0.04 | 0.97 | 0.34 | 0.71 | 0.09 | 0.19 | – | 1.1 | – | 0.68 | 0.47 | 0.08 | -0.32 | 0.67 |
| Cn1c(=O)c2c(ncn2CC(O)CO)n(C)c1=O (stereo unspecified) [Dyphylline] | – | 1.12 | -1.07 | -0.69 | – | -0.64 | -0.11 | -0.74 | -0.97 | -0.83 | -0.61 | -0.71 | -0.29 | -0.91 | -1.44 | -0.64 | -1.32 |
| C[C@H]1c2cccc(O)c2C(O)=C2C(=O)[C@]3(O)C(O)=C(C(N)=O)C(=O)[C@@H](N(C)C)[C@@H]3[C@@H](O)[C@@H]21 [Doxycycline monohydrate] | – | – | -0.88 | 0.54 | -0.54 | 0.17 | -0.41 | – | -1.15 | -1.42 | -1.13 | – | -0.54 | 0.18 | – | 0.42 | -0.92 |
| COC(=O)C1=C(C)NC(C)=C(C(=O)OCCN2CCN(C(c3ccccc3)c3ccccc3)CC2)C1c1cccc([N+](=O)[O-])c1 (stereo unspecified) [Manidipine 2HCl] | – | -1.31 | 2.89 | 0.47 | -1.31 | 1.78 | -0.77 | 2.4 | 2.87 | – | -0.8 | 2.26 | 0.54 | 1.42 | – | – | 1.21 |
| CC1(C)S[C@@H]2[C@H](NC(=O)COc3ccccc3)C(=O)N2[C@H]1C(=O)O [Penicillin V potassium salt] | 11.8 ± 0.2 | 0.29 | 0.91 | -1.58 | 0.95 | – | -0.1 | 0.22 | 0.44 | 0.49 | 0.57 | – | -0.94 | -0.74 | -0.32 | -1.08 | – |
| CCOC(=O)C1=C[C@]2(CC)CCCN3CCc4c(n1c1ccccc41)[C@@H]32 [Vinpocetine] | – | -0.9 | 2.07 | 0.01 | – | -0.46 | 0.81 | 0.73 | 0.55 | – | 1.1 | 0.11 | -0.1 | 0.39 | 0.25 | – | 0.65 |
| C[C@@H](CN1CC(=O)NC(=O)C1)N1CC(=O)NC(=O)C1 [Dexrazoxane HCl (ICRF-187, ADR-529)] | – | 0.46 | 0.18 | -1.96 | – | -0.64 | -0.36 | -1.65 | -0.36 | – | 0.22 | -1.52 | -1.07 | -0.81 | -0.98 | -0.79 | -0.23 |
| COc1ccc2c3c1O[C@H]1C[C@@H](O)C=C[C@@]31CCN(C)C2 [Galanthamine HBr] | – | -0.57 | 1.78 | -0.44 | – | – | 0.01 | -0.06 | 0.96 | – | 1.03 | -0.01 | 0.43 | -0.5 | – | – | 0.61 |
| CC1CCc2c(N3CCC(O)CC3)c(F)cc3c(=O)c(C(=O)O)cn1c23 (stereo unspecified) [Nadifloxacin] | – | -0.14 | 0.33 | 0.77 | – | -0.1 | 0.62 | 0.06 | 0 | 0.43 | -0.28 | 0 | -0.45 | 0.15 | 0.27 | 0.26 | -0.22 |
| O=C(O)CCNC(=O)c1ccccc1 [Betamipron] | – | -0.09 | 0.51 | -1.22 | 0.99 | -0.34 | -0.21 | -0.71 | -0.4 | – | 0.43 | -0.92 | -1 | -1.05 | -0.64 | -0.5 | -0.33 |
| Cc1nnc(SCC2=C(C(=O)O)N3C(=O)[C@@H](NC(=O)Cn4cnnn4)[C@H]3SC2)s1 [Cefazolin Sodium] | – | -1.09 | 0.3 | 0 | 0.46 | 1.95 | 1.43 | 0.26 | 0.05 | 2.2 | – | 1.09 | 0.52 | 0.22 | 0.5 | – | 0.08 |
| CC(C)COc1ccc(CNC(=O)N(Cc2ccc(F)cc2)C2CCN(C)CC2)cc1 [Pimavanserin] | – | -0.05 | 1.1 | -1.18 | 0.22 | -0.39 | 0.32 | -0.48 | -0.22 | 1.4 | -0.58 | 0.41 | -0.54 | 0.27 | -0.56 | – | -0.82 |
